Tests used:
[1] = test system: Botulinum neurotoxin type F light chain protease (Clostridium botulinum); experiment: Botulinum neurotoxin type F light chain protease inhibition, multiplex microsphere flow cytometry, validation set (AID 588459); conditions: multiplex microsphere protease substrate cleavage assay, at 10 µM, hits give high values
[2] = target: Botulinum neurotoxin type A (Clostridium botulinum) (UniProt P0DPI0); experiment: BoNT/A light chain protease inhibitors, biochemical, multiplex microsphere flow cytometry, validation set (AID 588460); conditions: at 10 µM, hits give high values
[3] = target: Lethal factor (Bacillus anthracis) (UniProt P15917); experiment: Lethal factor protease inhibitors, Bacillus anthracis, multiplex microsphere cleavage assay, validation set (AID 588461); conditions: flow cytometry, at 10 µM, hits give high values

Measured: inhibition

C[N+](C)(C)CCOP(=O)([O-])OC[C@H](O)CO
inactive: [1] 1.7% | [2] -0.4% | [3] 3.2%

CC(=O)Oc1cc(C(C)C)c(OCCN(C)C)cc1C
inactive: [1] 1.9% | [2] 2% | [3] 0.9%

CC(C)C12CN3CC(C(C)C)(CN(C1)C3c1ccccc1)C2O (configuration not stated)
inactive: [1] 1.7% | [2] 1.2% | [3] 7%

CC1(C)CC(C(CC(=O)O)c2ccccc2)CCO1 (configuration not stated)
inactive: [1] 0.4% | [2] -0.2% | [3] -7.8%

COc1cc(C(=O)NCCCCCC(=O)O)cc(OC)c1OC
inactive: [1] 1.3% | [2] -0.4% | [3] -13.3%

CC(=O)Oc1ccc(C(c2ccc(OC(C)=O)cc2)c2ccccn2)cc1
inactive: [1] 1.2% | [2] -0.3% | [3] -2.2%

COc1ccc2c(C=O)cn(C)c2c1
inactive: [1] 1.9% | [2] -0.9% | [3] 2.1%

O=c1nc2sc3ccccc3n2c(=O)n1-c1ccc(Cl)cc1
inactive: [1] 0.3% | [2] -1.6% | [3] -7.9%

Nc1nc(SCc2ccc([N+](=O)[O-])cc2)c2ncn(C3OC(CO)C(O)C3O)c2n1 (configuration not stated)
inactive: [1] 0.3% | [2] 1% | [3] 5%

COc1cc(OC)cc(C(C)=O)c1
inactive: [1] -1.9% | [2] -1.3% | [3] -0.1%

COc1cccc(CN2C(=O)N(C(C)C)C(N(O)C(=O)NC(C)C)C2(C)C)c1OC (configuration not stated)
inactive: [1] -1.7% | [2] -0.8% | [3] -2.1%

O=C(Nc1cccc(C(=O)O)c1)/C(=C\c1ccccc1)NC(=O)c1ccccc1
inactive: [1] 1.8% | [2] 0.3% | [3] -0.8%

CCOc1ccc2[nH]c3c(=O)n(CCc4ccc(OC)cc4)cnc3c2c1
inactive: [1] 1.7% | [2] 2% | [3] 0.2%

COc1cccc(C2CC(=O)C3=C(C2)Nc2ccccc2N(C(=O)CCC(=O)O)C3c2ccc(F)cc2)c1 (configuration not stated)
inactive: [1] 1.3% | [2] 0.4% | [3] 5.1%

COc1ccc(CCNc2ncnc3c2[nH]c2cc(OC)c(OC)cc23)cc1OC
inactive: [1] -0.5% | [2] -0.5% | [3] -0.7%

O=C(NCc1ccc2c(c1)OCO2)c1ccc2c(c1)OCCO2
inactive: [1] 2% | [2] 0.7% | [3] -0.5%

CCc1cc2c(=O)c(-c3nc(C)cs3)c(CCCC(=O)O)oc2cc1O
inactive: [1] 1.9% | [2] -1.9% | [3] -3.9%

Cc1ccc(C2CC(=O)C(C=NCCN3CCN(CC(=O)Nc4cc(C)cc(C)c4)CC3)=C(O)C2)cc1 (configuration not stated)
inactive: [1] 2% | [2] 0.6% | [3] 0.4%

CC(C)CN1CCN(Cc2cccn2-c2ccccn2)CC1CCO (configuration not stated)
inactive: [1] -0.4% | [2] -0.5% | [3] 3.6%

COC(=O)CSc1nc2ccc(N)cc2s1
inactive: [1] 2.6% | [2] -1% | [3] 1.5%

O=C(NC(=S)Nc1ccc2c(c1)OCCO2)c1ccccc1F
inactive: [1] 2.3% | [2] 0.4% | [3] -3%

CC(=O)OCC(OC(C)=O)C(OC(C)=O)C(OC(C)=O)C(=O)Nc1cccc(C)c1 (configuration not stated)
inactive: [1] 3.7% | [2] 1.2% | [3] 3.1%

CC1(C)C(=O)OC(/C=C\c2ccccc2)C(C)(C)C1=O (configuration not stated)
inactive: [1] 1.5% | [2] 0.1% | [3] 4.5%

Cc1ccc2c(c1)C1CN(C)CCC1N2S(=O)(=O)c1ccc(Oc2ccc([N+](=O)[O-])cc2)cc1 (configuration not stated)
inactive: [1] 2.6% | [2] 0.4% | [3] 8.4%

c1ccc(Nc2cccc3c(Nc4ccccc4)cccc23)cc1
inactive: [1] -3.6% | [2] -3% | [3] -25.4%

O=C1ON=C(c2ccc(Cl)cc2)/C1=C/c1ccc(O)cc1
inactive: [1] -0.3% | [2] -2.3% | [3] -7.8%

CCOCCCNCc1cn(-c2ccc(F)cc2F)nc1-c1ccccc1C
inactive: [1] -0.4% | [2] -1.9% | [3] -0.3%

Cc1nc(NCc2ccco2)c(C#N)c2c1COC(C)(C)C2
inactive: [1] 1% | [2] -1.2% | [3] -0.5%

CCCCCCCC(=O)OCC(=O)[C@@]1(O)CC[C@H]2[C@@H]3CCC4=CC(=O)CC[C@]4(C)[C@H]3[C@@H](O)C[C@@]21C
inactive: [1] -3.8% | [2] 0.3% | [3] 4.7%

c1ccc(Nc2ccccn2)nc1
inactive: [1] 2.3% | [2] -2.1% | [3] -4.7%

CS(=O)(=O)Oc1ccc2c(c1)O/C(=C\C=C\c1ccccc1)C2=O
inactive: [1] 26.9% | [2] 28.3% | [3] 25%

O=C1c2ccccc2N2C(=O)c3ccccc3C2N1Cc1ccco1 (configuration not stated)
inactive: [1] 3.3% | [2] 0.7% | [3] 2.8%

CC(C)COCC(CN(Cc1ccccc1)c1ccccc1)N1CCCC1 (configuration not stated)
inactive: [1] 1.2% | [2] -1.8% | [3] -2%

Cn1c(Oc2ccc3c(c2)OCO3)nc2c1c(=O)n(Cc1ccccc1)c(=O)n2C
inactive: [1] 1.4% | [2] -0.3% | [3] -0.5%

C=CCNC(=S)N1CCc2c([nH]c3ccccc23)C1C (configuration not stated)
inactive: [1] 1.4% | [2] 0.4% | [3] 0.1%

CC(=O)/C=C/c1ccc(C)o1
inactive: [1] 3.8% | [2] 0.9% | [3] 3%

CN(C)c1ccc(C(CN)c2c[nH]c3ccccc23)cc1 (configuration not stated)
inactive: [1] -5.8% | [2] -1.5% | [3] -3.4%

O=C1C(=O)N2C(=C1C(=O)N1CCCCCC1)c1ccccc1CC21CCCC1
inactive: [1] 0.3% | [2] 0.4% | [3] -3%

O=C(Nc1cccc(-c2nc3ncccc3o2)c1)c1ccccc1
inactive: [1] 2.8% | [2] -0.9% | [3] -1.6%

O=C(CCCN1C(=O)/C(=C\c2cccc(Br)c2)SC1=S)Nc1cccnc1
inactive: [1] -1.7% | [2] -0.3% | [3] 2.4%

CCc1cccc(OC2OC(CO)C(O)C(O)C2NC(C)=O)c1 (configuration not stated)
inactive: [1] -0.7% | [2] -0.7% | [3] -4.6%

CC1=C(/C=C/C(C)=C/C=C/C(C)=C/C(=O)O)C(C)(C)CCC1
inactive: [1] 0.8% | [2] -0.1% | [3] 0.4%

N#Cc1c2c(c(-c3ccccc3)[nH]c1=O)CCCC2
inactive: [1] -7.4% | [2] -0.9% | [3] 2.3%

CNCCc1ccccn1
inactive: [1] 1.1% | [2] 1.1% | [3] -8.2%

CN(Cc1c(C(=O)N(C)Cc2ccccc2)nc2ccccn12)CC1Cc2ccccc2O1 (configuration not stated)
inactive: [1] 4.4% | [2] 0.4% | [3] -5.9%

CCOc1ccccc1Oc1coc2cc(OCC(=O)O)ccc2c1=O
inactive: [1] 0% | [2] 1.4% | [3] 0.2%

COc1ccc(C2NC(=O)c3ccccc3O2)c(OC)c1OC (configuration not stated)
inactive: [1] -2.1% | [2] -0.5% | [3] 2.9%

C1CCC(C(CC2CCCCN2)C2CCCCC2)CC1 (configuration not stated)
inactive: [1] -7.7% | [2] 0.4% | [3] -14.1%

C[C@]12CCC(=O)C=C1[C@H](O)C[C@@H]1[C@@H]2[C@@H](O)C[C@@]2(C)[C@H]1CC[C@]2(O)C(=O)CO
inactive: [1] -0.1% | [2] -0.3% | [3] 4.2%

CN1C(C(=O)Nc2ccccn2)=C(O)c2ccccc2S1(=O)=O
inactive: [1] 1.9% | [2] 1.5% | [3] 10%

Cc1ccc2nc3c(cc(C(=O)NCC4CCCO4)c(=N)n3CCCOC(C)C)c(=O)n2c1 (configuration not stated)
inactive: [1] 3.3% | [2] -0.1% | [3] -4%

O=C(c1cccc2ccccc12)C1CCCN(C(=O)CCN2CCCO2)C1 (configuration not stated)
inactive: [1] 1.2% | [2] 1.1% | [3] 2.5%

Cc1c2c(nc3c(C)cccc13)OC(C)C2 (configuration not stated)
inactive: [1] 2.9% | [2] -2.4% | [3] -4.3%

CCOC(=O)C1=C(N)Oc2c(oc(CO)cc2=O)C1c1ccc(F)c(F)c1 (configuration not stated)
inactive: [1] 2.1% | [2] 0.3% | [3] -2.3%

CC(=O)c1cccc2c(O)c(C3=Nc4ccccc4C3=O)[nH]c12
inactive: [1] -2.1% | [2] 0.6% | [3] 6.7%

Cc1ccsc1/C=N\NC(=O)c1ccc2c(c1)OCO2
inactive: [1] 2.9% | [2] 0.4% | [3] -1.3%

CC1CCN(C(=O)Oc2ccccc2)CC1
inactive: [1] -2.4% | [2] -1.5% | [3] 3.8%

O=C(CNC(=O)OCc1ccccc1)NC1CCCCCC1
inactive: [1] -1% | [2] -1.8% | [3] -3.4%

COc1cc(CO)ccc1OCc1nnnn1-c1ccc(C)cc1
inactive: [1] -0.2% | [2] -1% | [3] -8.2%

NCc1ccccc1COc1ccccc1
inactive: [1] 2.3% | [2] 0.1% | [3] -1.7%

C[N+]1(C2CCC3CCCC2C3O)CCCCC1 (configuration not stated)
inactive: [1] 1.7% | [2] 2.4% | [3] -3.7%

Cc1ccc(S(=O)(=O)n2ccnc2)cc1C
inactive: [1] 1.4% | [2] -0.3% | [3] -1.7%

Cc1csc(-c2coc3cc(O)cc(C)c3c2=O)n1
inactive: [1] 0.3% | [2] 1.7% | [3] 0.3%

Nc1nnc(CSCc2ccc(Cl)cc2Cl)s1
inactive: [1] 0.7% | [2] -0.6% | [3] 6.8%

Source: PubChem BioAssay
